Inconclusive results are not listed. Activity calls are given as the source filed them. The calls were made as follows, unless noted: active = hit-call score of the fitted dose curve at least 0.9, where 1 is the maximum; inconclusive = response in the unintended direction; inactive = score below 0.9.
Assays:
[1] = ATG_TAL_CIS: Attagene CIS-FACTORIAL HepG2 Assay for human TAL Basal Promoter (AID 2282966; active = hit-call score of the fitted dose curve at least 0.9, where 1 is the maximum; inactive = score below 0.9;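 also: background control endpoint measuring basal TAL promoter reporter mRNA not a specific factor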); settings: HepG2 Attagene cis-factorial TAL promoter reporter; actives raise or lower the signal
In short: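 In this cell-based multiplex, HepG2 liver cells bearing cis-promoter reporter constructs are dosed for 24 hours. Total RNA is reverse-transcribed and amplified, labelled fragments are sized by capillary electrophoresis, and signal changes are fitted bidirectionally versus DMSO.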

[2] = ATG_TGFb_CIS: Attagene CIS-FACTORIAL HepG2 Assay for human Transforming Growth Factor (TGF) (AID 2282967; active = hit-call score of the fitted dose curve at least 0.9, where 1 is the maximum; inactive = score below 0.9); settings: HepG2 Attagene CIS TGFb reporter, mRNA transcription; actives raise or lower the signal
In short: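 Multiplexed cis-reporter HepG2 system, 24 h treatment; mRNA induction read by fluorescence after RT-PCR and CE; DMSO negative control, bidirectional curve fitting.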

[3] = target: Estrogen receptor (Homo sapiens) (UniProt P03372); experiment: ATG_ERa_TRANS: Attagene TRANS-FACTORIAL HepG2 Assay for human Estrogen Receptor alpha (ERa) (AID 2282970); settings: HepG2 Attagene TRANS ERa GAL4 reporter, mRNA
In short: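 After 24 h of compound treatment, RNA from HepG2 cells bearing transfected GAL4-UAS reporter constructs is converted to cDNA, amplified and fluorescently labelled. Capillary electrophoresis resolves the ERa-linked reporter; DMSO serves as negative control.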

[4] = target: X-box-binding protein 1 (Homo sapiens) (UniProt P17861); experiment: ATG_Xbp1_CIS: Attagene CIS-FACTORIAL HepG2 Assay for human X-box Binding Protein 1 (XBP1) (AID 2282972; active = hit-call score of the fitted dose curve at least 0.9, where 1 is the maximum; inactive = score below 0.9); settings: HepG2 XBP1 cis-element reporter, Attagene multiplex; actives raise or lower the signal
Sequence of X-box-binding protein 1 (Homo sapiens) (P17861 whole entry, looked up, the tested form may be a part): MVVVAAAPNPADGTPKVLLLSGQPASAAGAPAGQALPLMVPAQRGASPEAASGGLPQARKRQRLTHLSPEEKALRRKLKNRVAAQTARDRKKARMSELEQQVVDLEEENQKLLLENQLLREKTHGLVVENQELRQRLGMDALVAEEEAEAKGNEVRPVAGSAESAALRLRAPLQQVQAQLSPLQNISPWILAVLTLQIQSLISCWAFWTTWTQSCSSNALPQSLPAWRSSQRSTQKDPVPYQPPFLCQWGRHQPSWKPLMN
In short: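 Fluorescence-labelled cDNA fragments from reporter transcripts, separated by capillary electrophoresis, give the signal. Source: HepG2 cells transfected with promoter-driven reporter units, harvested 24 h post-dose. DMSO served as reference for bidirectional curve fitting.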

[5] = ATG_M_19_TRANS: Attagene TRANS-FACTORIAL HepG2 Assay for M19 Transcription Factor (Internal Marker) (AID 2282974); settings: HepG2 Attagene TRANS-FACTORIAL M19 internal marker reporter
In short: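 Transfected HepG2 (GAL4-UAS MRTUs), 24 h compound, TriZol RNA, DNase-treated RT, reporter PCR, FAM label, HpaI digest, CE fluorescence; gain vs DMSO.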

[6] = target: Oxysterols receptor LXR-alpha (Homo sapiens) (UniProt Q13133); experiment: ATG_LXRa_TRANS: Attagene TRANS-FACTORIAL HepG2 Assay for human Liver X Receptor alpha (LXRa) (AID 2282980); settings: HepG2 Attagene TRANS reporter, LXRa transactivation
Sequence of Oxysterols receptor LXR-alpha (Homo sapiens) (Q13133 whole entry, looked up, the tested form may be a part): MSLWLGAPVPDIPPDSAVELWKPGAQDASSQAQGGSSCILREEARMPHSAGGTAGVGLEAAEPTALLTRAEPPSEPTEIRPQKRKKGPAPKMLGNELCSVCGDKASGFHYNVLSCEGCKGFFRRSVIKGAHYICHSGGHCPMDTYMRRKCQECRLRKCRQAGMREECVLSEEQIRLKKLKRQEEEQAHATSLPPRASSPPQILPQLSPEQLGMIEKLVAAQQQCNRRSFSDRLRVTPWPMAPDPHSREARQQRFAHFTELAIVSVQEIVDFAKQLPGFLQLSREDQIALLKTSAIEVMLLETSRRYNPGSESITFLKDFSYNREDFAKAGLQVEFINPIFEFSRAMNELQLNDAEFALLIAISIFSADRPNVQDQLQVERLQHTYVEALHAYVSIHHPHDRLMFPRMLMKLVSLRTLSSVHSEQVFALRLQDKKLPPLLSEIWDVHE
In short: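 Read-out: reporter transcript levels by RT-PCR plus capillary electrophoresis, fluorescence intensity. Transiently transfected HepG2, exogenous NR-GAL4 chimera, GAL4-UAS reporters; 24 h compound exposure. Activity = increase over DMSO negative control.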

[7] = target: Oxysterols receptor LXR-beta (Homo sapiens) (UniProt P55055); experiment: ATG_LXRb_TRANS: Attagene TRANS-FACTORIAL HepG2 Assay for human Liver X Receptor beta (LXRb) (AID 2282981); settings: HepG2 Attagene TRANS GAL4-LXRb reporter, mRNA
Sequence of Oxysterols receptor LXR-beta (Homo sapiens) (P55055 whole entry, looked up, the tested form may be a part): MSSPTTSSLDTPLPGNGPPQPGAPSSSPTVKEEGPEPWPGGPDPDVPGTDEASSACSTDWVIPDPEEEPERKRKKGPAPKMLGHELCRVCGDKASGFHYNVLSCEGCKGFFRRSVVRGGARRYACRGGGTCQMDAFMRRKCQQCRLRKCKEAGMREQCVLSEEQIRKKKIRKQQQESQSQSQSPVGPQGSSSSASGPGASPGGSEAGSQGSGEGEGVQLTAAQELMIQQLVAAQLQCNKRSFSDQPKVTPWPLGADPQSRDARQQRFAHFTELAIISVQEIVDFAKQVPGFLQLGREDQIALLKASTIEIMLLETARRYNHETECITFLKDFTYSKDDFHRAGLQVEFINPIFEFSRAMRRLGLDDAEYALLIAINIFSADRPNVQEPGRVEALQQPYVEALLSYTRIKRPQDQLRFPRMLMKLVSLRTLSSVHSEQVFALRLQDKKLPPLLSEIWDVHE
In short: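 Transient transfection HepG2 (multiplexed RTUs, GAL4-UAS); NR-Gal4 chimera; 24 h exposure; RNA → RT-PCR → 6-FAM primer extension → HpaI → CE; increase vs DMSO.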

[8] = target: Hepatocyte nuclear factor 4-alpha (Homo sapiens) (UniProt P41235); experiment: ATG_HNF4a_TRANS: Attagene TRANS-FACTORIAL HepG2 Assay for human Hepatocyte Nuclear Factor 4 alpha (HNF4a) (AID 2282982); settings: HepG2 HNF4a transactivation reporter, mRNA readout
Sequence of Hepatocyte nuclear factor 4-alpha (Homo sapiens) (P41235 whole entry, looked up, the tested form may be a part): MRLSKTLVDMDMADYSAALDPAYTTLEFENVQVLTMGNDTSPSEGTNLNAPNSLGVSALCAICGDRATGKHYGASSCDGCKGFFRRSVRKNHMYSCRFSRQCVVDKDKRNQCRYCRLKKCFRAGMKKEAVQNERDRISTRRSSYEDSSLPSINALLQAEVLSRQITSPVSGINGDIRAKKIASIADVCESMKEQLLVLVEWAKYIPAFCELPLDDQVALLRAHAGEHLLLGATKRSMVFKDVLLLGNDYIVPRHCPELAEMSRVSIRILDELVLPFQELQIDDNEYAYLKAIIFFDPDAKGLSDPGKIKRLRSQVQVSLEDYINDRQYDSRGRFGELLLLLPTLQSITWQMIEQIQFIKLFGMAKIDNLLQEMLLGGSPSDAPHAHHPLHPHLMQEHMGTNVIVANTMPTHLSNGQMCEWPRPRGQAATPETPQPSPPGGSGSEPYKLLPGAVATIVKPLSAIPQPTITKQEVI
In short: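 Readout is fluorescent reporter-transcript fragments resolved by capillary electrophoresis after RT-PCR from HepG2 cells dosed for 24 h. Cells carried transfected GAL4-UAS reporter constructs measuring exogenous NR-GAL4 chimera activity; DMSO served as baseline.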

[9] = ATG_M_06_TRANS: Attagene TRANS-FACTORIAL HepG2 Assay for M06 Transcription Factor (Internal Marker) (AID 2282983); settings: HepG2 Attagene TRANS M06 internal marker reporter
In short: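 After a 24 h chemical treatment of transfected HepG2, RNA underwent DNase I treatment, reverse transcription and reporter-specific PCR; labelled, HpaI-digested products were sized by capillary electrophoresis. Signal increase relative to DMSO defined activity.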

[10] = ATG_M_32_TRANS: Attagene TRANS-FACTORIAL HepG2 Assay for M32 Transcription Factor (Internal Marker) (AID 2282984); settings: HepG2 Attagene TRANS M32 internal marker reporter;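 also: transcript level of a background control reporter unit measured by RT-PCR and capillary electrophoresis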
In short: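 Measures reporter mRNA induction in human HepG2 liver cells after 24 h chemical treatment. Transcripts from transiently transfected GAL4-UAS reporter units are amplified, fluorescently labelled and sized by capillary electrophoresis; gain of signal relative to DMSO.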

[11] = target: Transcriptional activator Myb (Homo sapiens) (UniProt P10242); experiment: ATG_Myb_CIS: Attagene CIS-FACTORIAL HepG2 Assay for human Myeloblastosis (Myb) Proto-Oncogene Transcription Factor (AID 2282986; active = hit-call score of the fitted dose curve at least 0.9, where 1 is the maximum; inactive = score below 0.9); settings: HepG2 Attagene CIS-FACTORIAL Myb reporter transcription; actives raise or lower the signal
Sequence of Transcriptional activator Myb (Homo sapiens) (P10242 whole entry, looked up): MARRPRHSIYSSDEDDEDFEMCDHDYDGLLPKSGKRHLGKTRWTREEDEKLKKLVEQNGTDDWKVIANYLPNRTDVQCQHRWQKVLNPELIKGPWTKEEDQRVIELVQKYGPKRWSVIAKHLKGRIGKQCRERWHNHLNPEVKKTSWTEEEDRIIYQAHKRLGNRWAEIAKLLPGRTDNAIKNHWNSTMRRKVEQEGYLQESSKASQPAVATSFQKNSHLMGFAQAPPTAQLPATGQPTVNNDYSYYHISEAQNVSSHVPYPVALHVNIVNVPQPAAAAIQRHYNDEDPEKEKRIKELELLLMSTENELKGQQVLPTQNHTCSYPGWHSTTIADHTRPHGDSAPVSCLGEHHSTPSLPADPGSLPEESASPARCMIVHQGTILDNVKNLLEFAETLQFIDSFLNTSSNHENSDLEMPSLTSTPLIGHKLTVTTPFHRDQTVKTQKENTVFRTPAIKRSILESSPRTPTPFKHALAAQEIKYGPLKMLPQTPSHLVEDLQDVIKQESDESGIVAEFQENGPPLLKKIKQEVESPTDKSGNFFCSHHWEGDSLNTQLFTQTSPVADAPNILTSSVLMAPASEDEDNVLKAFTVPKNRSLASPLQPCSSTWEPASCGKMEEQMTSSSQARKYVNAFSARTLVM
In short: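 After 24 h of compound dosing, total RNA from transfected HepG2 cells is reverse-transcribed and the reporter sequences amplified, labeled and separated by capillary electrophoresis. Values come from bidirectional fitting against DMSO.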

[12] = target: Nuclear respiratory factor 1 (Homo sapiens) (UniProt Q16656); experiment: ATG_NRF1_CIS: Attagene CIS-FACTORIAL HepG2 Assay for human Nuclear Respiratory Factor 1 (NRF1) Orphan Gene (AID 2282987; active = hit-call score of the fitted dose curve at least 0.9, where 1 is the maximum; inactive = score below 0.9); settings: HepG2 NRF1 cis-element reporter, Attagene multiplex; actives raise or lower the signal
Sequence of Nuclear respiratory factor 1 (Homo sapiens) (Q16656 whole entry, looked up): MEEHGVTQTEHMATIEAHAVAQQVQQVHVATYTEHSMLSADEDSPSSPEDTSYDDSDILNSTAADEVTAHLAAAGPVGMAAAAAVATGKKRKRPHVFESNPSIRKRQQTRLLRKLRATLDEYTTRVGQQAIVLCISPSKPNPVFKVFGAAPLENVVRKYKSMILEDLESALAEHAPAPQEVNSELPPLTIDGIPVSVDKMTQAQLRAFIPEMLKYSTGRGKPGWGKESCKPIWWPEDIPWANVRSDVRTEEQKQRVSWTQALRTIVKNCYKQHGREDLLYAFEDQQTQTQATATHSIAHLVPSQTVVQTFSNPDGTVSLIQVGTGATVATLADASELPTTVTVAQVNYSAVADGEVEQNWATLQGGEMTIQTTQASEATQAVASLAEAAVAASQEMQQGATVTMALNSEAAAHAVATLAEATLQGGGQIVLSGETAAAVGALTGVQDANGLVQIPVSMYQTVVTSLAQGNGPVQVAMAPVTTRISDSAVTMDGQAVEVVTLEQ
In short: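 Measured: fluorescent reporter-specific RT-PCR products from transfected HepG2 cells, separated by capillary electrophoresis. Exposure lasted 24 h. Analysis used bidirectional curve fitting with DMSO as negative control.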

[13] = target: Glucocorticoid receptor (Homo sapiens) (UniProt P04150); experiment: ATG_GR_TRANS: Attagene TRANS-FACTORIAL HepG2 Assay for human Glucocorticoid Receptor (GR) (AID 2282978); settings: HepG2 Attagene TRANS GR reporter, mRNA transcription;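 also: activators score as hits since higher reporter transcript over DMSO is fitted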
Sequence of Glucocorticoid receptor (Homo sapiens) (P04150 whole entry, looked up): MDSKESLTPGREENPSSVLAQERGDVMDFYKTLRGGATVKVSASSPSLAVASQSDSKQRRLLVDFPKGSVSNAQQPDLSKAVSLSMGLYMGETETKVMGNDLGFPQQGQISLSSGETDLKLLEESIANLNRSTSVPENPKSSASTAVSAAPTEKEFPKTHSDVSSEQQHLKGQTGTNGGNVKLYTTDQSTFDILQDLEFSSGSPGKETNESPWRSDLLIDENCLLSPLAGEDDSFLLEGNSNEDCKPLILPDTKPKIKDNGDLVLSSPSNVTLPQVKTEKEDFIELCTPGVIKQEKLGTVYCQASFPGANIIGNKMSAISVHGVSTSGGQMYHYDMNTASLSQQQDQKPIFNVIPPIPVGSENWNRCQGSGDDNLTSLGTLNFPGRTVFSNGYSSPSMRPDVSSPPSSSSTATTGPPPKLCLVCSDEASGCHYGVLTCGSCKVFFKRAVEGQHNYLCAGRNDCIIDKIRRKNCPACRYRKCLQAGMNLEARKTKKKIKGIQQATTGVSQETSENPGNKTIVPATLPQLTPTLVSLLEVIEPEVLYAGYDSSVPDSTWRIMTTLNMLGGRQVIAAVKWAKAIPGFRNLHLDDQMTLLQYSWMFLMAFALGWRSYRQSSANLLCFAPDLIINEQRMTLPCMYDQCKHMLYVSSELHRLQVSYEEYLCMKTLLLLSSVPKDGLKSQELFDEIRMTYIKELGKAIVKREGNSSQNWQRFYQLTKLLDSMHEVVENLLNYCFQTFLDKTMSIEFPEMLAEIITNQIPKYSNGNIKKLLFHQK
In short: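 After 24 h incubation with test chemical, transfected HepG2 cells were lysed for RNA; reporter cDNA was amplified, FAM-labelled, HpaI-digested and sized on a capillary analyser. Signal gain relative to DMSO was scored.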

[14] = target: Bile acid receptor (Homo sapiens) (UniProt Q96RI1); experiment: ATG_FXR_TRANS: Attagene TRANS-FACTORIAL HepG2 Assay for Farnesoid X Receptor (FXR) (AID 2282979); settings: HepG2 Attagene TRANS FXR-GAL4 reporter transcription;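 also: hits raise reporter mRNA above DMSO so AC50 marks FXR activation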
Sequence of Bile acid receptor (Homo sapiens) (Q96RI1 whole entry, looked up, the tested form may be a part): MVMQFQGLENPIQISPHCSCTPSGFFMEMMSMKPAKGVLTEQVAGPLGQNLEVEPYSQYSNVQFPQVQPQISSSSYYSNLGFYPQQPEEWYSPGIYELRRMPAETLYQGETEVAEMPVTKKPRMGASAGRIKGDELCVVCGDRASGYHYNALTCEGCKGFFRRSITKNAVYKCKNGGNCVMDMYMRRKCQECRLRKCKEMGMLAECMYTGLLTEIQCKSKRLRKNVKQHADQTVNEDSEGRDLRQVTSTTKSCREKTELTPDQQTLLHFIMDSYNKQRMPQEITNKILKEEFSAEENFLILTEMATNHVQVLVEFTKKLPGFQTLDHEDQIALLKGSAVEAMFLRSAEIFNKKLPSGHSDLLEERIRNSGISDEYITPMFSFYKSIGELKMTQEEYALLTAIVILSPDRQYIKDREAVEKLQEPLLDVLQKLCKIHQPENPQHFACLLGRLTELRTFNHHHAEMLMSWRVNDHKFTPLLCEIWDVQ
In short: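 Read-out: fluorescent reporter transcripts quantified by capillary electrophoresis after RT-PCR of total RNA. Source cells were HepG2 transiently carrying chimeric NR-GAL4 plus GAL4-UAS reporter units, dosed 24 h. Activity fitted upward relative to DMSO baseline.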

[15] = target: Nuclear receptor subfamily 1 group I member 3 (Homo sapiens) (UniProt Q14994); experiment: ATG_CAR_TRANS: Attagene TRANS-FACTORIAL HepG2 Assay for human Constitutive Androstane Receptor (CAR) (AID 2282969); settings: HepG2 Attagene TRANS-FACTORIAL CAR reporter;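 also: activators raise reporter mRNA above DMSO so AC50 marks induction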
Sequence of Nuclear receptor subfamily 1 group I member 3 (Homo sapiens) (Q14994 whole entry, looked up, the tested form may be a part): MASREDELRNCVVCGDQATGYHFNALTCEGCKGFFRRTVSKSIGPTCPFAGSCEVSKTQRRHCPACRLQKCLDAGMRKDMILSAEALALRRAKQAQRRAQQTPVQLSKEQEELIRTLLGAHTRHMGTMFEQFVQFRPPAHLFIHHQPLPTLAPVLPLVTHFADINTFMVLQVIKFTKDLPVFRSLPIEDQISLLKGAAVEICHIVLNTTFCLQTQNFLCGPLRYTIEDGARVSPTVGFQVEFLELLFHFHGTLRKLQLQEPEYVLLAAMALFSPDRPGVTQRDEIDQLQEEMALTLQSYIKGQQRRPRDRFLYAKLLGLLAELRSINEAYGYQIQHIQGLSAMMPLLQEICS
In short: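 Readout is reporter mRNA induction, quantified by fluorescent primer extension and capillary electrophoresis after RT-PCR. Cells were HepG2 transiently carrying chimeric NR-Gal4 constructs with GAL4-UAS reporters, treated for 24 h; activity scored upward from DMSO.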

[16] = ATG_GAL4_TRANS: Attagene TRANS-FACTORIAL HepG2 Assay for GAL4 (Internal Marker) (AID 2282976); settings: HepG2 Attagene TRANS GAL4 internal marker reporter
In short: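 RT-PCR/capillary electrophoresis readout of reporter mRNA. HepG2, transient MRTU transfection (GAL4-UAS reporters), 24 h compound exposure. Background-control endpoint, positive direction vs DMSO baseline.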

[17] = target: Nuclear receptor subfamily 4 group A member 2 (Homo sapiens) (UniProt P43354); experiment: ATG_NURR1_TRANS: Attagene TRANS-FACTORIAL HepG2 Assay for human Nuclear Receptor Related Protein 1 (NURR1) (AID 2282985); settings: HepG2 Attagene TRANS reporter, mRNA readout
Sequence of Nuclear receptor subfamily 4 group A member 2 (Homo sapiens) (P43354 whole entry, looked up, the tested form may be a part): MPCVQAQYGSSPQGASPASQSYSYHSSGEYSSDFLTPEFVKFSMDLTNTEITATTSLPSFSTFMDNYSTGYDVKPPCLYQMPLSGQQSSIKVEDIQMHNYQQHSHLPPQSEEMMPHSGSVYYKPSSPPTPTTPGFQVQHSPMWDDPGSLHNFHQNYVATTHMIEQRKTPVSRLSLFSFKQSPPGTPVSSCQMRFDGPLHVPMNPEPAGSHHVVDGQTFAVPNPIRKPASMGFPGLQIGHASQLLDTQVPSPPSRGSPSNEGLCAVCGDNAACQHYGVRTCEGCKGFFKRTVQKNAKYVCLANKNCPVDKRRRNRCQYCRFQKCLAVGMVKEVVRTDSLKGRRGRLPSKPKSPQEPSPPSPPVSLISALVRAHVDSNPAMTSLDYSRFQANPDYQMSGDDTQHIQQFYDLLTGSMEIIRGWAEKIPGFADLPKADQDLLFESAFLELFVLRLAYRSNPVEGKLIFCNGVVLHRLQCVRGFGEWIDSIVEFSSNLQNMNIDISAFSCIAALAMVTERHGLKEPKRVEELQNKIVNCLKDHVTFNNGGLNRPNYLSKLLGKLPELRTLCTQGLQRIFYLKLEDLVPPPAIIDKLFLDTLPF
In short: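 Transient transfection of HepG2, human liver cells, with multiple GAL4-UAS reporter transcription units. Cells dosed 24 h, RNA isolated, reverse-transcribed, PCR-amplified, FAM-labelled, HpaI-digested, sized by capillary electrophoresis. DMSO served as negative control.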

[18] = ATG_VDRE_CIS: Attagene CIS-FACTORIAL HepG2 Assay for human Vitamin D Receptor Element (VDRE) (AID 2282968; active = hit-call score of the fitted dose curve at least 0.9, where 1 is the maximum; inactive = score below 0.9); settings: HepG2 VDRE cis-reporter transcription, actives raise or lower the signal
In short: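 Reporter mRNA induction, quantified by capillary electrophoresis of fluorescently labelled RT-PCR products, was read 24 h after dosing HepG2 cells carrying transiently transfected cis-regulated reporter units; gain or loss relative to DMSO.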

[19] = target: Steroid hormone receptor ERR1 (Homo sapiens) (UniProt P11474); experiment: ATG_ERRa_TRANS: Attagene TRANS-FACTORIAL HepG2 Assay for human Estrogen-Related Receptor alpha (ERRa) (AID 2282971); settings: HepG2 Attagene TRANS reporter, ERRa transactivation
In short: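 Transfected HepG2, 24 h dosing, ERRa-Gal4 chimera driving GAL4-UAS reporter. Readout: reporter mRNA via RT-PCR plus capillary electrophoresis (fluorescence). Positive direction vs DMSO control.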

[20] = target: Estrogen-related receptor gamma (Homo sapiens) (UniProt P62508); experiment: ATG_ERRg_TRANS: Attagene TRANS-FACTORIAL HepG2 Assay for human Estrogen-Related Receptor gamma (ERRg) (AID 2282977); settings: HepG2 Attagene TRANS reporter, ERRg transactivation;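 also: hits increase reporter signal over DMSO so potencies reflect activators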
In short: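 Transfect HepG2 with multiple GAL4-UAS reporter transcription units; dose chemicals 24 h; isolate RNA, reverse-transcribe with oligo(dT), PCR-amplify, label with 6-FAM, digest with HpaI; size fragments by capillary electrophoresis. DMSO serves as negative control.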

Measured: AC50

O=CN1CCOCC1
not listed: [13] | [14] | [15] | [16] | [17] | [18] | [19] | [20]
inactive: all other assays above

CCCCCCCCSCCO
inactive: [1] | [2] | [4] | [13] | [14] | [6] | [7] | [9] | [10] | [11] | [12]

CCCCSCCCC
inactive: [1] | [2] | [15] | [4] | [16] | [6] | [9] | [10] | [11] | [12]

C[C@@H]1CCN(C(=O)[C@H](CCCN=C(N)N)NS(=O)(=O)c2cccc3c2NC[C@H](C)C3)[C@@H](C(=O)O)C1
inactive: [1] | [2] | [4] | [16] | [7] | [9] | [17] | [11]

COc1ccc(COC(C)=O)cc1
not listed: [1] | [3] | [6] | [10] | [13] | [16]
inactive: all other assays above

CCCCCCCCCC(=O)OC
inactive: [1] | [2] | [4] | [5] | [8] | [11]

CCO/C=C1\N=C(c2ccccc2)OC1=O
inactive: [1] | [2] | [5] | [7] | [8] | [17] | [11] | [12]

CC(C)CCCCCCCCCCCCCCC(=O)O
inactive: [1] | [4] | [6] | [9] | [10] | [17] | [11] | [12]
active: [2] 177 µM

Clc1ccc(C(c2ccccc2Cl)C(Cl)Cl)cc1 (stereo not drawn)
inactive: [2] | [5] | [16] | [13] | [14] | [9] | [10] | [11]
active: [1] 23.7 µM | [12] 44.2 µM
